Only some compounds are listed: those with a hit (about 19% of all), similar ones and a draw of the others.
TDP1 cell CPT: DT40-hTDP1 cell growth loss with CPT; Potency, µM (titrated, usually from 46.2 µM), hits mostly inhibitors; hit rate 12% among 420,000; AID 686979; chicken DT40 Tdp1-/-;hTDP1 cells + 20 nM CPT, ATP luminescence, 48 h; further: nearly all actives have a fitted effect of over 55% in size
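Chicken DT40 Tdp1-/- cells complemented with human TDP1, 400 cells/well, exposed to compounds plus 20 nM camptothecin for at least 48 h at 37 C; viability read as ATP content by CellTiter-Glo luminescence.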
Giardia killer: kills Giardia lamblia; Giardia lamblia trophozoite viability; activity change, % at 7.66 µM, hits read low; hit rate 0.15% among 340,000; in the data active means activity change below about -80%; inconclusive means between about -30% and that limit;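 further: parasites exposed to compound for two days anaerobically before the ATP read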
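Luminescence from cellular ATP indicates surviving trophozoites (100 cells/well) following 48 hrs anaerobic compound treatment at 37 deg C; signal develops 15-30 min at room temperature.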
TDP1 inh: TDP1 (human) enzyme inhibition | Q9NUW8 | recombinant TDP1, AlphaScreen DNA substrate cleavage | Potency, µM (titrated, usually from 130 µM), most hits filed as inhibitors | hit rate 0.28% among 350,000 | AID 485290; further: nearly all actives have a fitted effect of over 40% in size
Target sequence (Q9NUW8 whole entry, looked up): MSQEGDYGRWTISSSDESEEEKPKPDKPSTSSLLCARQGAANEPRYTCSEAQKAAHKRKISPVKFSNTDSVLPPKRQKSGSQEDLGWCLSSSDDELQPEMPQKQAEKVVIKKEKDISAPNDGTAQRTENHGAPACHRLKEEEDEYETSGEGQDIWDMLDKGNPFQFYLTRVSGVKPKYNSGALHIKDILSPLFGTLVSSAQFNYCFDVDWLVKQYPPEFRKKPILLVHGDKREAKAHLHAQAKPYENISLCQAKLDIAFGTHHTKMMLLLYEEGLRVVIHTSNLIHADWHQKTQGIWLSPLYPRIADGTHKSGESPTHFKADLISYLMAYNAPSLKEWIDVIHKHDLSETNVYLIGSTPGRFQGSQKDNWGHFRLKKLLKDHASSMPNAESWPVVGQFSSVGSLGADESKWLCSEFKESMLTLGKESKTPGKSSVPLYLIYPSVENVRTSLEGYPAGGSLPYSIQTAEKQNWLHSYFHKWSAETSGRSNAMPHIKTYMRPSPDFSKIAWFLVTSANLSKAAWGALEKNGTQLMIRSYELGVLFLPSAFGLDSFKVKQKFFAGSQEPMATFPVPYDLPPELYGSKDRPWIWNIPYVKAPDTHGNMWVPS
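Recombinant E. coli-expressed Tdp1 (1 nM) preincubated with compound 15 min at RT, then 5'-biotin/3'-phosphotyrosine-FITC DNA substrate (15 nM) added for 5 min. AlphaScreen beads (10 ug/ml) added, 10 min RT; tyrosine-FITC cleavage read as signal loss.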
IL-1B inflam inh: inhibitors of inflammasome signaling (IL-1 beta secretion); THP-1 LPS/ATP IL-1B secretion, AlphaLISA, 16 h; hits give low values; AID 743279; hit rate 4.7% among 360,000; activity change, % at 57.5 µM; in the data active means activity change below about -50%; inconclusive means mostly about -30% to -49%
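THP-1 cells pretreated 1 hr with compounds (up to 57.5 uM final), then stimulated with LPS (250 ng/mL final) plus ATP (1.25 mM final); secreted IL-1B measured by AlphaLISA after 16 hr, decreased signal indicating inhibition.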
DT40 TDP1 no CPT: qHTS for Inhibitors of human tyrosyl-DNA phosphodiesterase 1 (TDP1): qHTS in cells in absence of CPT; DT40 Tdp1-/- hTDP1 cells, no CPT, ATP luminescence, 48 h; Potency, µM (series often up to 46.2 µM), most hits filed as inhibitors; hit rate 15% among 420,000; further: nearly all actives have a fitted effect of over 55% in size
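Readout: luminescence from CellTiter-Glo after 30 min in the dark at RT. Cells: DT40 Tdp1-/- with stable hTDP1, 400/well. Exposure: compounds alone, ≥48 hr, 37 °C.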
ELG1 DNA repair: blocks ELG1-dependent DNA repair in HEK293T cells | HEK293T ELG1-luciferase reporter, luminescence, 16 h; DNA damage induced by 5-fluorouridine | Potency, µM (highest dose often 46.1 µM), actives largely listed as inhibitors | hit rate 2.3% among 330,000 | AID 504467; further: nearly all actives have a fitted effect of over 55% in size
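Overnight (16 hr) co-exposure of 2,000 cells/well to 5-fluorouridine and compound at 37 °C preceded detection. Luciferase was quantified via ONE-Glo luminescence; loss of signal denotes inhibition.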
Numbers stand for hits; 0 = inactive; ? = inconclusive; - = no result given; [ ] = dose if it differs, or a comment. Unless noted, the call rests on the fitted dose curve; in most records, active means well fitted curve in the direction sought with a large enough effect; inconclusive means small, poorly fitted or top-dose-only effect, or another doubt; inactive means no such curve, though single readings can be large; an effect the other way counts as inactive or inconclusive.

SMILES | TDP1 cell CPT | Giardia killer | TDP1 inh | IL-1B inflam inh | DT40 TDP1 no CPT | ELG1 DNA repair
O=C(Nc1cccc(C(F)(F)F)c1)C1Cc2c(-c3ccc(Cl)cc3)ccnc2O1 (centres undefined) | ? | - | - | 0 | ? | -
CCCCOC(=O)c1ccc(NC(=O)Cc2coc3ccc(C(C)C)cc23)cc1 | 26µM | - | 0 | - | 23µM | -
Cc1ccc2nsnc2c1NC(=O)c1ccc([N+](=O)[O-])cc1 | 0 | 0 | 0 | 0 | ? | 16.4µM
Cc1nn(Cc2cccc(F)c2)c(C)c1NC(=O)c1ccc(COc2ccccc2Cl)cc1 | 15µM | 0 | 0 | 0 | ? | ?
Cc1ccc(NS(=O)(=O)c2cc(C(=O)NCCSc3ccc(C)cc3)ccc2C)cc1 | ? | 0 | 0 | -53 | ? | ?
COc1c2ccccc2nc2ccccc12 | ? | 0 | - | 0 | ? | 0
COc1ccccc1/C=N/NC(=O)c1nnn(-c2nonc2N)c1-c1cccs1 | 23.1µM | ? | 0 | 0 | 0 | 0
O=[N+]([O-])c1ccc(Cl)cc1Sc1cccc2cccnc12 | 0 | 0 | 0 | 0 | ? | 0
N#C/C(=C\c1ccc(-c2cc(Cl)ccc2Cl)o1)C(=O)Nc1ccccc1C(=O)O | 0 | - | 0[12.3 µM] | - | ? | -
CCCn1c(SC(C)C(=O)N2CCOCC2)nc2ccc(Br)cc2c1=O (centres undefined) | 0 | 0 | 0[0.505 µM] | 0 | ? | 0
COc1ccc(Br)c(C(=O)Nc2cccc(S(=O)(=O)N3CCOCC3)c2)c1 | 0 | 0 | 0 | 0 | ? | 0
O=S(=O)(c1ccc(Br)cc1)N1CCN(c2ccccc2)CC1 | 0 | 0 | - | 0 | 0 | 0
O=C(COC(=O)Cc1ccc(S(=O)(=O)N2CCOCC2)s1)NCc1ccc(Cl)cc1 | 0 | 0 | 0 | 0 | 0 | 0
COc1ccc2nc(C)c3c(c2c1)OC(C(C)(Cl)Br)C3 (centres undefined) | ? | 0 | - | 0 | 18µM | ?
O=C(c1ccc(CS(=O)c2cccc(Cl)c2)o1)N1CCOCC1 (centres undefined) | 0 | 0 | 0 | 0 | 0 | 0
CCOc1ccc(-c2ccc(SCC(=O)NC3CCCCC3)nn2)cc1 | 0 | ? | 0 | 0 | 0 | ?
CCCCNC(=O)c1cccc(-n2cnc3cccnc32)c1C | ? | - | 0 | - | ? | -
O=C(Nc1ccc(O)c(-c2nc3ccccc3o2)c1)C1(c2ccc(Br)cc2)CCCC1 | ? | 0 | 0 | 0 | 13µM | 0
CCSc1nc(COC(=O)NC)c(COC(=O)NC)n1C | 2.3µM | 0 | - | 0 | 5.2µM | -
CN(/N=C/c1ccco1)C1=NS(=O)(=O)c2ccccc21 | 0 | 0 | 0 | 0 | 0 | 0
c1ccc(CN(Cc2ccccc2)Cc2nnc(-c3cc4ccccc4[nH]3)o2)cc1 | - | - | 0 | - | - | -
O=C1c2ccccc2C(=O)c2c1cccc2N(CCO)CCO | 0 | ? | - | 0 | 0 | 0
CCOc1ccc(C2C(=O)N(C3CCCCCC3)CC(=O)N2Cc2ccc(C)cc2)cc1OC (centres undefined) | 23.1µM | - | 0 | - | 23.1µM | -
O=C(Nc1nc(-c2ccncc2)cs1)C1c2ccccc2Oc2ccccc21 | 21µM | 0 | 0 | 0 | 13µM | 0
c1ccc2c(-c3ccc4nncn4c3)cncc2c1 | ? | - | - | 0 | ? | -
Cc1cc(C)c(C(=O)Nc2ccccc2)c(SCC(=O)Nc2ccc(Br)cc2C)n1 | 16µM | - | 0 | - | 23µM | -
Cc1cccc(C(=O)N[C@H](C(=O)Nc2cc(S(=O)(=O)N3CCCCC3)ccc2C)C(C)C)c1 | ? | 0 | 0 | 0 | ? | ?
Cc1cc(CNC(=O)c2cccc3c2C(=O)c2ccc(-c4ccc(F)cc4OCc4ccccc4)cc2S3(=O)=O)c(C(F)(F)F)o1 | ? | 0 | 0 | 0 | 12µM | ?
Cc1ccccc1-c1cccc([C@@H]2C[C@H]3CN(Cc4cccnc4)C(=O)[C@]34CCCN24)c1 | 23.1µM | 0 | - | 0 | 18.4µM | 0
